This is an account of results in PubChem BioAssay.

SMILES strings stand for the structures. This is one part of the list. The source made the active and inactive calls. Cut-off read from the data, not from the text of the source, unless noted: active = response below about 75% or above about 130%; inactive = in between.

Test [1] addresses Regulator of G-protein signaling 16 (Homo sapiens) (UniProt O15492). Kind of test: modulators of RGS–Galpha-o binding, primary screen, biochemical, multiplexed beads, flow cytometry, RGS4/7/8/16/19 (AID 1504).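 Note: fluorescently labeled Galpha-o bound to GDP with aluminium fluoride binding biotinylated RGS beads.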 The conditions noted are these: multiplexed bead flow cytometry, measured here: RGS16 interaction, at 10 µM. In general terms: A flow cytometer gives signals particle by particle.

The target in test [2] is Regulator of G-protein signaling 19 (Homo sapiens) (UniProt P49795). The test is described as above. The conditions noted are these: multiplexed bead flow cytometry, measured here: RGS19 interaction, at 10 µM.
The target of test [3] is Regulator of G-protein signaling 7 (Homo sapiens) (UniProt P49802). The description is as above. Particulars: multiplexed bead flow cytometry, measured here: RGS7 interaction, at 10 µM.
Test [4] concerns the target Regulator of G-protein signaling 8 (Homo sapiens) (UniProt P57771). Described as above. Particulars: multiplexed bead flow cytometry, measured here: RGS8 interaction, at 10 µM.
A short description of test [5]: disruption of biotin probe capture by avidin, counter-screen for RGS protein interaction modulators, biochemical, flow cytometry, bead-based (AID 1783;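 active = inhibition above 50%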;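 note: median green fluorescence of gated singlet beads compared with DMSO control wells; 0% = DMSO wells and 100% = complete loss of bead fluorescence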). The conditions noted are these: streptavidin beads, fluorescein-biotin binding; at 10 µM, stronger effect = higher value. (In general: Counterscreens check selectivity or assay interference.)
In test [6] the target is Guanine nucleotide-binding protein G(o) subunit alpha (Homo sapiens) (UniProt P09471). The test can be described thus: RGS8-Galphao binding modulators, confirmation, biochemical, multiplexed bead flow cytometry, single concentration (AID 1836; in the data active = binding response below about 72% or above about 130%; inactive = in between;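 note: Galphao activated as GDP AlF4 complex before binding bead RGS8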). Particulars: bead-based flow cytometry RGS8-Galphao binding, fluorescence; at 10 µM; actives lie on both sides.
Test [7] shares this target. The test can be described thus: RGS7-Galphao binding modulators, confirmation, biochemical, multiplexed bead flow cytometry, single concentration (AID 1837).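 Note: fluorescent Galphao activated with GDP and aluminum fluoride binding bead-coupled RGS7.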 Particulars: bead-based flow cytometry RGS7-Galphao binding; at 10 µM; actives lie on both sides.
The target of test [8] is Regulator of G-protein signaling 16 (Homo sapiens) + Guanine nucleotide-binding protein G(o) subunit alpha (Homo sapiens) (UniProt O15492+P09471). Kind of test: modulators of RGS16-Galphao protein binding, confirmation, biochemical, single concentration, multiplexed bead flow cytometry (AID 1838; in the data active = response below about 74% or above about 130%; inactive = in between;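 note: Galphao activated as the GDP aluminium fluoride complex binding bead-coupled RGS16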). Particulars: bead-based flow cytometry, at 10 µM, actives lie on both sides.

For test [9], the target named is Guanine nucleotide-binding protein G(o) subunit alpha (Homo sapiens) (UniProt P09471). The test can be described thus: modulators of RGS4-Galphao protein binding, confirmation, biochemical, single concentration, multiplexed bead flow cytometry (AID 1840; in the data active = binding response below about 74% or above about 130%; inactive = in between). Particulars: at 10 µM, actives lie on both sides.
The target in test [10] is Guanine nucleotide-binding protein G(o) subunit alpha (Homo sapiens) + Regulator of G-protein signaling 19 (Homo sapiens) (UniProt P09471+P49795). The test can be described thus: regulators of RGS19-Galphao binding, confirmation, biochemical, single point, multiplexed bead flow cytometry (AID 1841; in the data active = response below about 50% or above about 160%; inactive = in between;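 note: 100% = no compound control and 0% = blank background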). The conditions noted are these: bead-based flow cytometry RGS19-Galphao binding; at 10 µM; actives lie on both sides.
Sequence of Guanine nucleotide-binding protein G(o) subunit alpha (Homo sapiens) + Regulator of G-protein signaling 19 (Homo sapiens) (P09471 whole entry, looked up): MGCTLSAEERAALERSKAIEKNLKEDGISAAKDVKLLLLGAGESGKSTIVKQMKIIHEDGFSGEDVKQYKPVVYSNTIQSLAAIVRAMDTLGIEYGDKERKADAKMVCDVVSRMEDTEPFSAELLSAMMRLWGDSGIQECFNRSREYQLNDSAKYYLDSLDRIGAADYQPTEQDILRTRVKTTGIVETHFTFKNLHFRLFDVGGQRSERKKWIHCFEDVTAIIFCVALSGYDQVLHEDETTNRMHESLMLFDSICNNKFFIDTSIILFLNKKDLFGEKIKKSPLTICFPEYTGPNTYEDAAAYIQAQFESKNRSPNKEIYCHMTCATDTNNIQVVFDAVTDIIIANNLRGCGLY
Sequence of Guanine nucleotide-binding protein G(o) subunit alpha (Homo sapiens) + Regulator of G-protein signaling 19 (Homo sapiens) (P49795 whole entry, looked up): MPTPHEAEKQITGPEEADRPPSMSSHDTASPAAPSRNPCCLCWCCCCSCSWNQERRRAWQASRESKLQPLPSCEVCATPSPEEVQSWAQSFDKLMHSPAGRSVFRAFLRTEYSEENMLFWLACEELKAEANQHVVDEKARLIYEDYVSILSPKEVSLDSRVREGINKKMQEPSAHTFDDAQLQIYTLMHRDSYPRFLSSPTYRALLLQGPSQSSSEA

Sequence of Regulator of G-protein signaling 16 (Homo sapiens) + Guanine nucleotide-binding protein G(o) subunit alpha (Homo sapiens) (O15492 whole entry, looked up): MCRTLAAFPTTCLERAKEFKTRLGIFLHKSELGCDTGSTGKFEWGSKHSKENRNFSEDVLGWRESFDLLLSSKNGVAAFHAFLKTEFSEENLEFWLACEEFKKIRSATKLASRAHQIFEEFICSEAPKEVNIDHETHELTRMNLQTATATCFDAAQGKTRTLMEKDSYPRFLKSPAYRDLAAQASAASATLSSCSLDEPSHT
Sequence of Regulator of G-protein signaling 16 (Homo sapiens) + Guanine nucleotide-binding protein G(o) subunit alpha (Homo sapiens) (P09471 whole entry, looked up): as the sequence (P09471 whole entry, looked up) above
Sequence of Guanine nucleotide-binding protein G(o) subunit alpha (Homo sapiens) (P09471 whole entry, looked up): as above

For the compound `CCOc1cc(C(=O)N2CCc3cc(OC)c(OC)cc3C2)ccc1OC(F)F`, the RGS16–Galpha-o binding response in test [1] came out at 124%. Besides, the RGS19–Galpha-o binding response in test [2] is -289%. The RGS7–Galpha-o binding response in [3] was 159%. The compound also yielded an RGS8–Galpha-o binding response in test [4] of 105%.

`O=C(CN1CCOCC1)Nc1ccccc1`: in [1], the RGS16–Galpha-o binding response was 297%. Moreover, the RGS19–Galpha-o binding response in test [2] came to 103%. Also, the RGS7–Galpha-o binding response in test [3] is 112%. This compound also came in with an RGS8–Galpha-o binding response in [4] of 145%. In addition, the inhibition in test [5] is 2.3% (inactive). Further, the binding response (% of control) is 97.1% (inactive) in test [6] and 97.7% (inactive) in [9]. The response (percent of control binding) was 92.3% (inactive) in [7] and 97.1% (inactive) in test [10]. In test [8], the response (% of control binding) is 94.4% (inactive).

Consider `Cc1c(CN2CCCC(C(=O)c3cccc(Cl)c3)C2)c(=O)n(-c2ccccc2)n1C` (centres undefined), for which, in test [1], the RGS16–Galpha-o binding response is 97.1%. For the same compound, the RGS19–Galpha-o binding response in test [2] is 50.3%. The RGS7–Galpha-o binding response in test [3] is 230%. The RGS8–Galpha-o binding response in test [4] came to 95%. Besides, the inhibition in test [5] was -1.5% (inactive). For the same compound, the binding response (% of control) in test [6] is 102% (inactive); in test [9], 103% (inactive). For the same compound, the response (percent of control binding) in test [7] is 106% (inactive); in test [10], 104% (inactive). Also, the response (% of control binding) in test [8] was 102% (inactive).

For the compound `Cc1cc(C)nc(/N=C2\NC(=O)CC(C(=O)O)N2c2ccc(Cl)cc2Cl)n1` (centres undefined), the RGS16–Galpha-o binding response in test [1] is 99.8%. Besides, in test [2], the RGS19–Galpha-o binding response is 104%. Further, the RGS7–Galpha-o binding response in test [3] is 170%. In test [4], this compound displayed an RGS8–Galpha-o binding response of 107%. Besides, the inhibition in [5] was 0.1% (inactive). Further, the binding response (% of control) in test [6] and in test [9] was 102% (inactive) in each case. The response (percent of control binding) in test [7] and in test [10] was 101% (inactive) throughout. Also, the response (% of control binding) in test [8] is 102% (inactive).

On to `CCN(CC)CCn1cnc2c1c(=O)n(CCOC(=O)c1cc(OC)c(OC)c(OC)c1)c(=O)n2C`, for which the RGS16–Galpha-o binding response in test [1] came to 147%. Besides, the RGS19–Galpha-o binding response in test [2] was found to be 76.4%. Moreover, in test [3], the RGS7–Galpha-o binding response was found to be 13%. Besides, the RGS8–Galpha-o binding response in [4] came out at 131%. The inhibition in test [5] was -0.6% (inactive). Further, the binding response (% of control) was 104% (inactive) in test [6] and 105% (inactive) in test [9]. Moreover, the response (percent of control binding) in [7] is 103% (inactive); in test [10] it was 108% (inactive). In addition, the response (% of control binding) in test [8] was 104% (inactive).

For the compound `Cc1ccc(N2C(=O)C3C(c4ccccc4)(C2=O)C3(c2ccccc2)c2ccccc2)cc1` (centres undefined), the RGS16–Galpha-o binding response in [1] stood at 13.2%. Further, the RGS19–Galpha-o binding response in test [2] worked out at 310%. The RGS7–Galpha-o binding response in test [3] was 14.4%. The compound further yielded an RGS8–Galpha-o binding response in test [4] of 23.3%. Further, the inhibition in test [5] was -0.7% (inactive). The binding response (% of control) in test [6] was 91.8% (inactive); in test [9], 68.2% (active). For the same compound, the response (percent of control binding) is 60.8% (active) in test [7] and 75.7% (inactive) in test [10]. The response (% of control binding) in test [8] was 80.2% (inactive).

`CC(C)Cc1nc(Nc2ccc(S(=O)(=O)N3CCCC3)cc2)c2nnn(Cc3ccccc3)c2n1`: in [1], the RGS16–Galpha-o binding response amounted to 260%. In addition, the RGS19–Galpha-o binding response in [2] came to 48.9%. For the same compound, the RGS7–Galpha-o binding response in test [3] came to 137%. In test [4], this compound displayed an RGS8–Galpha-o binding response of 141%. Also, the inhibition in [5] was 1.3% (inactive). Further, the binding response (% of control) in test [6] is 94.8% (inactive); in test [9], 90.6% (inactive). In addition, the response (percent of control binding) in test [7] was 91.8% (inactive); in test [10] it was 95.9% (inactive). In addition, the response (% of control binding) in test [8] was 91.9% (inactive).

With `Cc1cc(C)cc(N(CC(=O)Nc2c(C)n(C)n(-c3ccccc3)c2=O)S(C)(=O)=O)c1`, in test [1], the RGS16–Galpha-o binding response is -28.4%. Besides, the RGS19–Galpha-o binding response in [2] came out at 156%. Moreover, the RGS7–Galpha-o binding response in test [3] is -21.3%. In addition, in test [4], the RGS8–Galpha-o binding response was 1.54%. Also, in test [5], the inhibition was -0.5% (inactive). The binding response (% of control) was 104% (inactive) in [6] and 103% (inactive) in [9]. Further, the response (percent of control binding) in test [7] is 104% (inactive); in [10], 108% (inactive). The response (% of control binding) in [8] was 108% (inactive).

On to `FC(F)Oc1ccccc1C1CC(c2ccc(Br)s2)Nc2ncnn21` (centres undefined), for which the RGS16–Galpha-o binding response in test [1] turned out to be 215%. Further, in test [2], the RGS19–Galpha-o binding response is -1720%. In addition, the RGS7–Galpha-o binding response in test [3] worked out at 163%. For the same compound, the RGS8–Galpha-o binding response in test [4] is 111%. Further, the inhibition in [5] is 2.6% (inactive). In addition, the binding response (% of control) in test [6] is 99.3% (inactive); in test [9] it was 95.9% (inactive). Besides, the response (percent of control binding) is 98% (inactive) in test [7] and 96% (inactive) in [10]. The response (% of control binding) in test [8] is 97.2% (inactive).

The inhibition is the relative decrease from the control value, in per cent.
